Out of some 53,000 sequences screened, about 3,700 (7%) were called active. The full list was thinned out, with actives kept by preference. Values without a mark were called inactive.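 Rule for the calls: active = gene knockdowns whose robust z-score for IL-1 alpha signal is at least 2 or at most -2, so actives lie on both sides; inactive = the rest.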
Test: Components of the Cytosolic LPS Sensing Pathway: Gene Identification via Genome-wide siRNA Screen;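 note: robust z of the log signal after scaling to non-targeting control siRNA wells of the plate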
Details: RAW264.7 macrophages, IL-1a HTRF, actives lie on both sides, screened at 100 nM (by protocol), cells primed 5 h with Pam3CSK4 first
Outline: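 Three distinct siRNAs per gene were tested singly at 100 nM in RAW264.7 macrophages. Following Pam3CSK4 priming and 24 hour LipidA transfection, IL-1a secretion was read by HTRF.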
With GGCUUUACGUGACAAAGAUTT against 4933430I17Rik the z-score was 0.266. GCAGAUAGAAGACUGGAAUTT against 1700024G13Rik showed a z-score of 0.424. With GGUACACCAAGGCUUGCUATT against Coq8b the z-score was -0.343. In the case of GGAAAUCAGAGAAUACUUCTT against Mfsd14b, the z-score is reported as 2.04 (active). GCUAGUUUCCGUCGCUUUGTT against Cpeb4 showed a z-score of 0.555. For GGCUCAAAAGUCUUGGGACTT against Hells, the z-score was 0.31. For GCUCGAUGUGAACUGCUAGTT against Ankrd9, the z-score was 2.12 (active). In the case of GCUACGAGAUUCUUGUUGCTT against Taar3, the z-score is reported as -0.615. Work on GGCCAUGAUUUACGACGACTT against C1qtnf4 yielded a z-score of -1.22. GGCUGACCUUCUGUGCUGATT against Olfr876 showed a z-score of -0.98. GCAGACUCAUGCACUUGAATT against Olfr1165-ps gave a z-score of -0.321. In the case of GGUGUAUUAAAAUGUCAGUTT against Marveld2, the z-score is reported as 1.92. In the case of GCGACCAUUUCGUUUUAGUTT against Frat1, the z-score is reported as 1.07. With CCUCCUUUGGACAACGGGUTT against Cyp7a1 the z-score was -1.34. With GGUUAUUCUCAUUUCGGAUTT against Phospho1 the z-score was 1.53. GGCAGCGAUUGACAAAAUGTT against Eefsec gave a z-score of -0.756. With “GGGUGUUUGGUUGUGAUCUTT against Arhgap33” the z-score was -2.07 (active). With GCCUGAUGUUGUUUCCAAATT against Lias the z-score was 2.67 (active). GGCUAUGCUUUUGUCCAGUTT against Raly gave a z-score of -0.392. Sequence GCCUUAGGCCUUUGUUUCCTT against Tpgs2 has a z-score of 0.124. In the case of GGAAAAAUGGAAACCUAAGTT against Nipal3, the z-score is reported as 1.16. Sequence CGCCAGCAGAACUCAAAUATT against Gm11992 has a z-score of 0.623. With GGACCGAUUAAGGAAGGAATT against Ppp1r1a the z-score was 2.49 (active). Sequence GGGCUUCUUUGCCACACUUTT against Rho has a z-score of 0.761. In the case of GGUUGUCUUCAACACCAAATT against Lgals7, the z-score is reported as -0.147. Sequence GGAGAUCCGGAAUUUUUAATT against Per2 has a z-score of -0.0639. In the case of GGAAAAGGAGGUGGUACUGTT against Acan, the z-score is reported as 0.743. Work on GGAAUUAUAGGACUUGUUCTT against Serinc1 yielded a z-score of 0.256. GGCCGACCUUUCUAUCAAUTT against Rasip1 showed a z-score of -0.0174. GGCCAACCUGGAGAACUUGTT against Atp6v1c2 gave a z-score of 0.441. In the case of CGAUUCAUUCAGUUUGUAATT against Terb1, the z-score is reported as -0.631. CCUCACAAUAUCUUUAGAATT against Cep162 showed a z-score of -0.0322. For CCAUGUCUUGAACUUGGAUTT against Tsks, the z-score was 0.793. GGACCUGUUUUGGAAAUAUTT against Jchain gave a z-score of -0.613. GGAUGCUUUACCAAAUGAATT against Slc44a3 gave a z-score of 0.147. In the case of GGAGAAGCAAACUGCACCUTT against Cacng6, the z-score is reported as 1.08. GGUUGAUGACAACAAGAAATT against Rps12 gave a z-score of -0.368. With GGGUUACAAUAACUGGACATT against Ggcx the z-score was 2.32 (active). CGCCAGAGUGCAUAGUCUUTT against Mindy2 showed a z-score of 1.94. Sequence “CGGUCAACAUCAAUGGUAATT against Gkn1” has a z-score of -1.28. CCUGUUUUCCGACUUGUUGTT against Il4ra showed a z-score of 0.809. For GGAUCAUCAAGAUAUAGAUTT against Trpm7, the z-score was 2.44 (active). For GGCACGUCUGGACAACAUCTT against Cd22, the z-score was -0.707. Work on CCUUACCACUUGAAGAUGGTT against Ephx1 yielded a z-score of -1.2. GGGUGUACAGAGGAUCCGATT against Atp2a3 gave a z-score of 0.187. GUUGAGUGGCUGUGAUAUATT against Nms showed a z-score of -0.00159. GGACUUGAAAUUAGCAAAATT against Arhgef3 gave a z-score of -0.0218. GGGUUUUCGGGAGAUCUGUTT against Ltbp4 gave a z-score of -0.44. For GGAAGUUGAAAUGCUGUCGTT against Clcnka, the z-score was -2.24 (active). In the case of GGCAUCUUUCAUAAAACCGTT against Atad3aos, the z-score is reported as -0.622. Sequence GGAUGUGGUUCAGAAGGCCTT against Stab1 has a z-score of -0.29. In the case of GGCUUUUGGUCUGAGAUGCTT against Snf8, the z-score is reported as -2.04 (active). Work on GCUCCUAAUGAAAUGGUUUTT against Kif2a yielded a z-score of 1.41. In the case of GCAAUAACCCAAUUCCUGATT against Phex, the z-score is reported as 0.179. For GGUGCUGAUUGACCUAACATT against Wdtc1, the z-score was -2.24 (active). Sequence GGACAGUGUAGUCAAAAAATT against Cx3cr1 has a z-score of 0.149. In the case of GGGAUUGUGAAUUUCAUGUTT against Gca, the z-score is reported as 1.3. With GGCUGAUGUGAUGAUUGUATT against Ndufs7 the z-score was 2.3 (active). With GGGUGACAACCAAAGACUGTT against Mill1 the z-score was 0.174. For GUCACUCUUUUUUAUGGAATT against Olfr485, the z-score was -1.48. In the case of GCUUGGUCAUUUUAAUAGGTT against Zscan29, the z-score is reported as -0.527. GGUUAUGGAGACAAAGGAUTT against Sik1 gave a z-score of -1.33. In the case of GGUGGUACUUACUCAAAAUTT against Fgg, the z-score is reported as 1.05. With CCCAUGAUCUGGAAGAGACTT against Il1a the z-score was -2.08 (active). Work on GGUGCUUUAUUAGGUAUUCTT against Atp6v1g3 yielded a z-score of -1.26. GCUUUGCAAUUCACAGGGATT against Scgb1b27 gave a z-score of -1.76. For GGGAAGAUGUGAUGUCUUUTT against Rab29, the z-score was -0.556. Sequence GGUUUUCCCUCCAGAUGAGTT against Mtch1 has a z-score of -0.336. GCUUUAGAACAGAGGGUUATT against Scd4 showed a z-score of 0.989. GGAUAUGAAACAAUAACAGTT against Arid5b showed a z-score of -0.349. For GCACAACUCAGAAGUAAUUTT against Ghr, the z-score was 0.271. GGAAGACAAAGUCUGGGUGTT against Hpx showed a z-score of -0.915. Sequence GGAUUAAGAAAGAAACAGGTT against Zfp438 has a z-score of -0.387. In the case of GCAGAAAGCACACUCCUACTT against Psors1c2, the z-score is reported as -2.02 (active). Sequence CCAAACUUAAACAUGUUGUTT against Ddx21 has a z-score of 0.364. For GCUCAGAGACAAGCAACUGTT against Kcnk7, the z-score was 0.247. With GGGACUAAGAUGAAGCUGATT against Fam43a the z-score was -2.18 (active). For GGAACAUUGACCAGAUAGUTT against Ankrd44, the z-score was -1.44. Work on GGCCUUUUCUUCUUUUUGUTT against Mill1 yielded a z-score of 0.653. With GCAGACUAAAAUCACGACATT against Ednra the z-score was 2.62 (active). CCCGAAGAGCAAAAAAGAUTT against 1110004F10Rik gave a z-score of -1.5. With GGACAAGAAGGAAAAGAAATT against Brd4 the z-score was -3.25 (active). With GGGAUUCUGUCUGCACUGUTT against Olfr1145 the z-score was -2.51 (active). For GGGAGCUAAGAAGAUUCAUTT against Mul1, the z-score was 0.89. With CGAAAUCAGAACCUGGGAATT against Hacd3 the z-score was 2.73 (active). For GCUGUUUGACUACAUAAUCTT against Melk, the z-score was 0.275. GGAAAAACGAUACUUGAUUTT against Gria3 showed a z-score of -0.751. In the case of GGAGAUGAUUUUGAACUUCTT against Retreg3, the z-score is reported as 2.73 (active). For GCCAGAGUUUAUUAACUGCTT against Stxbp6, the z-score was -0.809. Sequence GGAAUGUUCCUUCGAGCAGTT against Ccdc28b has a z-score of -0.197. In the case of CCGAAGGAUUGAAGAGCCUTT against Trnt1, the z-score is reported as 0.746. Sequence GGGCAUUUGGCCUUUCUCATT against Cpsf4 has a z-score of -0.905. GGCCUUUGAUGACUUCAUCTT against Cacna1h gave a z-score of 0.904. GGUGCACUCUGUCAGUUCATT against Col27a1 gave a z-score of -0.352. For GGCAUCUCCCACAUUAGAGTT against Sell, the z-score was 0.949. In the case of GGUGAUGAUGUCAUACAAATT against Cav1, the z-score is reported as 3.12 (active). For “GGACCUCAGUCACUUCCAATT against Etv4”, the z-score was 2.93 (active). Sequence CCUGUUUAAACUCUGCGGATT against Vit has a z-score of 0.678. With GGACCAAGGAGCAUUGAAATT against Fkbp7 the z-score was 1.06. Work on GGAUACACUGUUUGAAUGUTT against Cks1b yielded a z-score of 0.00229. GGCUGAAAAAUGCUUGAUUTT against Dhdds showed a z-score of -1.14. With CCAACUCUAAUAAUAACAGTT against Slc22a26 the z-score was 3.31 (active). For CCCUCACAGUAACCUGUCGTT against Espl1, the z-score was -2.56 (active). With CAUUGUCAUUCUAGUUGCATT against Olfr1251 the z-score was 0.64. In the case of CCGUAACCCAGAAAAUGUATT against Eva1a, the z-score is reported as -2.01 (active). With GACGAUCAAGAUAUGAUGGTT against Olfr196 the z-score was 0.259. For GGCCAAACUGGAUUACUUATT against Tmprss11c, the z-score was 1.26. CCCUGUACCUAGCUCAAGATT against Ecel1 gave a z-score of -0.693.

Reference: PubChem BioAssay AID1508600 (Functional Genomics Laboratory (NCATS/FGL), 2020)
